Measurements: PubChem BioAssay (NCATS)
Results filed as inconclusive are left out. Entries that show only a call come without a potency. Activity calls are given as the source filed them. The call rests on the fitted dose curve; in most records, active means well fitted cell-killing curve with a large enough effect; inconclusive means small, poorly fitted or top-dose-only effect; inactive means flat fitted curve, though single readings scatter.

assay: Quantitative highthroughput screen to assess conditional lethalithy of NOMO1 cells grown in RPMI1640 with dialyzed fetal bovine serum (RPMI+ds) (AID 1963877); conditions: NOMO1 in RPMI+dialyzed FBS viability, ATP luminescence, 48 h; series mostly up to 45.8 µM; further: nearly all actives have a fitted effect of over 30% in size
Source text: Assay Provider: Jason Cantor Ph.D.
Department of Biochemistry
University of Wisconsin-Madison, Madison, WI, USA
Chemical screening studies have identified drug sensitivities across hundreds of cancer cell lines but most putative therapeutics fail to translate. Discovery and development of drug candidates in models that more accurately reflect nutrient levels in human blood is a major challenge. Here we performed high-throughput screens in conventional versus Human Plasma-Like Medium (HPLM) to identify compounds that were "missed" when screening using the artificial culture condition. Sets of conditional anticancer compounds spanned phases of clinical development and included non-oncology drugs were assessed. […] We also traced conditional phenotypes for several chemotherapeutics to availability of HPLM-specific metabolites and confirmed others for compounds whose reported targets are encoded by nonessential genes. Our findings establish generalizable strategies for exploiting conditional lethality in HPLM to reveal therapeutic candidates and mechanisms of action in cancer cells.
Described herein are the results of each viability screens against three cell lines: NOMO1 (an acute myeloid leukemia cell line); P12-Ichikawa (a T-cell acute lymphoblastic leukemia); and SEM (a B-cell ALL). Each assay was screened using 3 different cell culture media: homemade human plasma-Like medium with 10% dialyzed fetal bovine serum (HPLM+ds); RPMI1640 with 10% untreated FBS and 5mM glucose (RPMI+s); and RPMI1640 with 10% dialyzed fetal bovine serum and 5 mM glucose (RPMI+ds).
PROTOCOL TABLE (as described by Inglese J, Shamu CE and Guy RK. 2007)
SEQUENCE No. (e.g., 1, 2, 3, etc.); […] (e.g., Cells, Incubation, Reagent, etc.); VALUE and DESCRIPTION.
1; Cells; 5 uL; white, solid bottom 1536-well Greiner assay plate.
2; Compounds; 23 nL; Kalypsis pin tool (Wako USA) equipped with a 1536-well pin head to transfer to the assay plates.
3; Incubation; 48 hours; 37C incubation.
4; Reagent; 3 uL; CellTiter Glo (Promega).
5; Incubation; 5 min, room temperature
6; Detection; Luminescence, Viewlux PerkinElmer.
NOTES (numbers refer to Sequence numbers above)
1. Briefly, 5 ul of cell reagent was dispensed using a Multidrop Combi Dispenser. The NOMO1 and SEM cells were plated at 500 cells/well and the P12-Ichikawa line at 1000 cells/well.
2. After seeding the cells, 23 nL of MIPE 4.1 library compounds (in DMSO) were added to each plate using a Kalypsys 1536 Pintool dispenser. Bortezomib at final concentration of […] and DMSO were added to each plate as positive and negative controls respectively. For each screen, MIPE 4.1 compounds were added over an eleven-point concentration range […] in 3-fold dilutions.
3. Each plate was covered with a stainless steel gasketed lid to prevent evaporation and incubated for 48 hour at 37C, 95% relative humidity, and 5% CO2.
4-5. Three microliter CellTilter-GloTM luminescent substrate mix (Promega) reagent was added to the assay plate and incubated at room temperature for 5 min.
6. The luminescence signal was measured using a ViewLux (PerkinElmer) multiplate reader with a 2 second exposure time per plate. Data for each compound were normalized as percent viability such that measurements for DMSO and the empty well controls in each plate were defined as 100% and 0%, respectively.
Potency means the concentration at half of the fitted maximal effect.

Compound	Potency
O=C(O)c1ccccc1C(=O)Nc1ccc(-c2ccccc2)cc1	inactive
COC(=O)C[C@](O)(CCCC(C)(C)O)C(=O)O[C@@H]1C(OC)=C[C@]23CCCN2CCc2cc4c(cc2[C@H]13)OCO4	inactive
COc1cc(NC(=O)c2ccc(-c3ccc(Cl)cc3)o2)cc(OC)c1	2.35 µM (active)
CCCCN(CCCC)CCC(O)c1cc2c(Cl)cc(Cl)cc2c2cc(C(F)(F)F)ccc12 (stereo not given)	inactive
Cc1[nH]c(=O)c(C#N)cc1-c1ccc2nccn2c1	inactive
COc1ccc(-c2ccc3cc(C(=O)O)ccc3c2)cc1C12CC3CC(CC(C3)C1)C2	inactive
COc1cccc(OC)c1-c1cc(C(=O)NC2(C(=O)O)C3CC4CC(C3)CC2C4)nn1-c1ccnc2cc(Cl)ccc12 (stereo not given)	inactive
O=C(NC[C@H](O)CN1CCc2ccccc2C1)c1cc(NC2COC2)ncn1	inactive
CN(CC=CC#CC(C)(C)C)Cc1cccc2ccccc12	inactive
NS(=O)(=O)c1ccc(Nc2nc(OCC3CCCCC3)c3[nH]cnc3n2)cc1	0.59 µM (active)
O=C(c1ccccc1)c1ccc2n1CCC2C(=O)O (stereo not given)	inactive
O=C(O)[C@H](Cc1c[nH]c2ccccc12)N1C(=O)c2ccccc2C1=O	inactive
CC[C@H](CO)Nc1nc(NCc2ccccc2)c2ncn(C(C)C)c2n1	inactive
Oc1cc(O)cc(C=Cc2ccc(O)c(O)c2)c1	inactive
O=C(NNC(=O)c1ccc(CNS(=O)(=O)c2ccc(F)c(Cl)c2)cc1)c1ccccc1	inactive
Cc1noc(-c2ccc(CSCCC(=O)O)cc2)c1NC(=O)OC(C)c1ccccc1Cl (stereo not given)	inactive
COc1cc2ncnc(-n3nc(-c4ccccn4)nc3N)c2cc1OC	23.5 µM (active)
C[C@@H](N)C1CCC(C(=O)Nc2ccncc2)CC1 (stereo not given in full)	inactive
Cc1cnc(CNC(=O)c2c(=O)c3ccc(N4CCCN(C)CC4)nc3n3c2sc2ccccc23)cn1	inactive
CCCCCCCCCCCCCC(=O)N[C@H](CO)[C@H](O)c1ccc([N+](=O)[O-])cc1	2.64 µM (active)

Compound	Potency
CCCCCCCN(CC)CCCC(O)c1ccc(NS(C)(=O)=O)cc1 (stereo not given)	inactive
O=C(c1ccc(C(=O)N2CCC(N3CCCC3)CC2)c(Nc2ccccc2)c1)N1CCC(N2CCCC2)CC1	inactive
Cc1oc(=O)oc1CN1CCN(c2cc3c(cc2F)c(=O)c(C(=O)O)c2n3C(C)S2)CC1 (stereo not given)	inactive
N[C@@H](CC(=O)N1CCn2c(nnc2C(F)(F)F)C1)Cc1cc(F)c(F)cc1F	inactive
CCCCN(CCCC)C(=O)CN1C[C@H](c2ccc3c(c2)OCO3)[C@@H](C(=O)O)[C@@H]1c1ccc(OC)cc1	inactive
OC[C@H]1O[C@@H](Oc2ccc(O)cc2)[C@H](O)[C@@H](O)[C@H]1O	inactive
Cc1cn[nH]c1	inactive
O=C1CCc2cc(OCCCCc3nnnn3C3CCCCC3)ccc2N1	inactive
N#CC(c1ccnc(NCCc2cccnc2)n1)c1nc2ccccc2s1 (stereo not given)	inactive
COc1ccc(C2CC(c3ccccc3)=NN2c2ccc(S(N)(=O)=O)cc2)cc1 (stereo not given)	4.18 µM (active)
CCC(C)(C)c1ccc(CC(C)CN2C[C@@H](C)O[C@@H](C)C2)cc1 (stereo not given in full)	inactive
C[C@@H](N)c1ccc(C(=O)Nc2ccnc3[nH]ccc23)cc1	18.7 µM (active)
NC(=O)OCC(COC(N)=O)c1ccccc1	inactive
Cc1cc2c(F)c(Oc3ncnn4cc(OC[C@@H](C)O)c(C)c34)ccc2[nH]1	inactive
CC(O)(C#Cc1ccc2c(c1)N(c1nc(N)ncc1Cl)CC2)c1nccs1 (stereo not given)	inactive
O=c1ccn([C@@H]2O[C@H](CO)[C@H](O)[C@H]2O)c(=O)[nH]1	inactive
Cc1ccc2c(=O)c3cccc(CC(=O)O)c3oc2c1C	inactive
Nc1ncnc2nc(-c3ccc(N4CCOCC4)nc3)cc(-c3cccc(Br)c3)c12	inactive
CCOC(=O)c1ncn2c1CN(C)C(=O)c1cc(F)ccc1-2	inactive
Nc1nc(N)nc(-c2cc(Cl)ccc2Cl)n1	inactive
